For four compounds, outcome and AC50 results are on record in PubChem BioAssay (EPA / NIEHS).

Records with an inconclusive call do not appear. Activity calls are given as the source filed them. How the source made its calls, unless noted: active means hit-call score of the fitted dose curve at least 0.9, where 1 is the maximum; inconclusive means response in the unintended direction; inactive means score below 0.9.

Test [1] in a line: TOX21_p53_BLA_p2_viability: Viability Assessment in the Tox21 HCT-116 p53 Agonism Beta-lactamase Assay, Phase 2 (AID 2283591).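 Further: compound exposure lasted 16 h at 37 °C; actives lower the ATP signal meaning cytotoxicity.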 Put shortly: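 HCT116 p53-bla cells, 4000/well, dosed after 5 h plating (217-fold dilution of DMSO stocks) and incubated 16 h at 37C. Viability taken as cellular ATP by CellTiter-Glo luminescence after 30 min RT; signal loss marks cytotoxicity.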
Test [2] concerns the target Cellular tumor antigen p53 (Homo sapiens) (UniProt P04637). In words: TOX21_p53_BLA_p2_ratio: Tox21 HCT-116 p53 Agonism Beta-lactamase Assay, Ratio, Phase 2 (AID 2283592). Put shortly: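 Cleaved-to-uncleaved substrate ratio (460 vs 530 nm) measured in HCT116 cells with an inducible beta-lactamase reporter linked to p53 activity. Compounds incubated 16 h at 37C before 2 h room-temperature CCF4-AM loading.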

A short description of test [3]: TOX21_p53_BLA_p3_viability: Viability Assessment in the Tox21 HCT-116 p53 Agonism Beta-lactamase Assay, Phase 3 (AID 2283593).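 Further: cells exposed to compound for 16 h before reading.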 The gist of the method:
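HCT116 cells, 4000/well, dosed 5 h after plating by pin transfer (217-fold dilution from DMSO stock) and incubated 16 h at 37C, 5% CO2. Viability read as ATP luminescence with CellTiter-Glo after 30 min at room temperature.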

Test [4] has as its target Cellular tumor antigen p53 (Homo sapiens) (UniProt P04637). In words: TOX21_p53_BLA_p3_ratio: Tox21 HCT-116 p53 Agonism Beta-lactamase Assay, Ratio, Phase 3 (AID 2283596). The gist of the method: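 Cells were seeded at 4000/well, rested 5 h at 37C, then dosed with DMSO compound solutions (217-fold dilution) for 16 h. CCF4-AM substrate was loaded for 2 h at room temperature, and the 460/530 nm emission ratio was fitted for gain of signal versus DMSO.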

Test [5] has the same target. In words: TOX21_p53_BLA_p5_ratio: Tox21 HCT-116 p53 Agonism Beta-lactamase Assay, Ratio, Phase 5 (AID 2283599). The gist of the method:
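HCT-116 p53-bla cells (4000/well) plated 5 h, dosed with compound (217-fold DMSO dilution) for 16 h at 37 C; CCF4-AM substrate 2 h at room temperature. Activity is the 460/530 nm emission ratio (405 nm excitation), fitted in gain-of-signal direction versus DMSO.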

Test [6] can be described thus: TOX21_p53_BLA_p5_viability: Viability Assessment in the Tox21 HCT-116 p53 Agonism Beta-lactamase Assay, Phase 5 (AID 2283600). The gist of the method: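 Viability is taken from cellular ATP content, measured by luciferase luminescence in the same wells after the beta-lactamase ratio read. Cells are seeded at 4000 per well and exposed to DMSO-dissolved compounds, diluted 217-fold, for 16 h.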

Test [7] addresses Cellular tumor antigen p53 (Homo sapiens) (UniProt P04637). In words: TOX21_p53_BLA_p4_ratio: Tox21 HCT-116 p53 Agonism Beta-lactamase Assay, Ratio, Phase 4 (AID 2283601). Put shortly: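 HCT-116 p53 beta-lactamase reporter cells (4000/well) preincubated 5 h, then compound (217-fold dilution of DMSO stock) for 16 h at 37C. CCF4-AM substrate added 2 h at room temperature; 460/530 nm emission ratio fitted upward versus DMSO.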

The nature of test [8]: UKN5_HCS_SBAD2_cell_viability: Viability Assessment in the University of Konstanz (UKN) Leist Lab Neurite Outgrowth Assay in human iPSC-derived immature Dorsal Root Ganglia Neurons (UKN5) (AID 2284056; active means hit-call score of the fitted dose curve at least 0.9, where 1 is the maximum; inactive means score below 0.9). The gist of the method: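 iPSC-derived immature peripheral neurons (SBAD2) seeded on Matrigel with CHIR99021, SU5402 and DAPT, dosed 1 h later for 24 h. Viability from Hoechst H-33342 and calcein-AM live staining, high-content imaging; bidirectional fit versus DMSO.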

Test [9] can be described thus: UKN5_HCS_SBAD2_neurite_outgrowth: University of Konstanz (UKN) Leist Lab Neurite Outgrowth Assay in human iPSC-derived immature Dorsal Root Ganglia Neurons (UKN5) (AID 2284070; active means hit-call score of the fitted dose curve at least 0.9, where 1 is the maximum; inactive means score below 0.9). The note with it: actives raise or lower the signal. The gist of the method: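 Cryopreserved SBAD2 peripheral neurons were seeded at 100.000 cells/cm2 in N2-S/KSR medium containing CHIR99021, SU5402 and DAPT, then exposed to compounds for 24 h. Neurite area from calcein-AM high-content imaging was fitted bidirectionally against DMSO.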

The nature of test [10]: UKN2_HCS_IMR90_neural_migration: University of Konstanz (UKN) Leist Lab Neural Crest Cell Migration Assay in human induced IMR90 Pluripotent Stem Cells (UKN2) (AID 2284204; active means hit-call score of the fitted dose curve at least 0.9, where 1 is the maximum; inactive means score below 0.9). The note with it: actives raise or lower the signal. Put shortly: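 Stopper-exclusion migration (cMINC), human iPSC-derived neural crest cells; N2-S + EGF/FGF; compound added 24 h post-stopper removal, 24 h exposure. Readout: calcein-AM/Hoechst 30 min, HCS fluorescence imaging; bidirectional fitting, DMSO baseline.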

Test [11] in a line: UKN4_HCS_LUHMES_neurite_outgrowth: University of Konstanz (UKN) Leist Lab Neurite Outgrowth Assay in human LUHMES cells (UKN4) (AID 2284206; active means hit-call score of the fitted dose curve at least 0.9, where 1 is the maximum; inactive means score below 0.9). The note with it: actives raise or lower the signal. Put shortly:
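Read-out: calcein-AM neurite area by high-content fluorescence imaging, with Hoechst H-33342 viability counterstain, after 24 h chemical exposure of day-2 differentiated LUHMES cells. Activity fitted bidirectionally against DMSO baseline.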

A short description of test [12]: IUF_NPC1b_proliferation_BrdU_72hr: Leibniz Research Institute for Environmental Medicine (IUF) 72-hour Neural Progenitor Cell Bromodeoxyuridine (BrdU) Proliferation Assay (NPC1b) (AID 2284207; active means hit-call score of the fitted dose curve at least 0.9, where 1 is the maximum; inactive means score below 0.9). Put shortly: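 Luminescent BrdU ELISA measured DNA synthesis during the last 16 h of a 72 h exposure of primary human neural progenitor spheres grown with EGF and FGF. Signal was fitted relative to DMSO controls.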

A short description of test [13]: IUF_NPC1a_proliferation_area_72hr: Leibniz Research Institute for Environmental Medicine (IUF) 72-hour Neural Progenitor Cell Proliferation Area Assay (NPC1a) (AID 2284208; active means hit-call score of the fitted dose curve at least 0.9, where 1 is the maximum; inactive means score below 0.9). Put shortly:
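Proliferation is scored as sphere area gain in primary human fetal neural progenitors treated for 72 h in EGF/FGF-containing medium. Viability, LDH and BrdU readouts come from the same wells.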

The nature of test [14]: IUF_NPC1_viability_72hr: Viability Assessment at 72 hours in the Leibniz Research Institute for Environmental Medicine (IUF) Neural Progenitor Cell Proliferation Assay (NPC1) (AID 2284209; active means hit-call score of the fitted dose curve at least 0.9, where 1 is the maximum; inactive means score below 0.9). The gist of the method: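 Alamar blue fluorescence (RFU) after 72 h exposure, normalized to DMSO baseline. hNPC spheres from GW 16-19 fetal cortex, single sphere per well in growth-factor medium; no compound renewal.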

Test [15] can be described thus: UKN4_HCS_LUHMES_cell_viability: Viability Assessment in the University of Konstanz (UKN) Leist Lab Neurite Outgrowth Assay in human LUHMES cells (UKN4) (AID 2284232; active means hit-call score of the fitted dose curve at least 0.9, where 1 is the maximum; inactive means score below 0.9). The gist of the method: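 Day-2 differentiated LUHMES, 30000 cells/well, dosed ~30 min–2 h post-seeding; 24 h treatment incl. staining; Hoechst H-33342 + calcein-AM at 23.5 h; HCS imaging; DMSO-normalized, bidirectional fit.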

The nature of test [16]: UKN2_HCS_IMR90_cell_viability: Viability Assessment in the University of Konstanz (UKN) Leist Lab Neural Crest Cell Migration Assay in human induced IMR90 Pluripotent Stem Cells (UKN2) (AID 2284233; active means hit-call score of the fitted dose curve at least 0.9, where 1 is the maximum; inactive means score below 0.9;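 further: cells exposed to compound for 24 h after a 24 h migration phase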). Put shortly: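 Viability read as calcein-AM fluorescence by high-content imaging, Hoechst co-stain, 30 min. Human iPSC (IMR90) neural crest cells had migrated 24 h into stopper-defined gaps before 24 h chemical exposure. Fitted bidirectionally relative to DMSO.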

A short description of test [17]: IUF_NPC2c_oligodendrocyte_migration_120hr: Leibniz Research Institute for Environmental Medicine (IUF) 120-hour Neural Progenitor Cell Migration Assay for Oligodendrocyte Migration (NPC2c) (AID 2284297; active means hit-call score of the fitted dose curve at least 0.9, where 1 is the maximum; inactive means score below 0.9;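 further: O4-positive oligodendrocyte migration distance divided by radial glia migration distance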). Put shortly: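 Primary hNPC spheres migrating on extracellular matrix, exposed five days to a 7-point dilution series with solvent control. Oligodendrocyte migration was scored by high-content imaging of O4 immunostaining and expressed relative to radial glia distance.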

A short description of test [18]: IUF_NPC2a_radial_glia_migration_120hr: Leibniz Research Institute for Environmental Medicine (IUF) 120-hour Neural Progenitor Cell Migration Assay for Radial Glia Migration (NPC2a) (AID 2284298; active means hit-call score of the fitted dose curve at least 0.9, where 1 is the maximum; inactive means score below 0.9). The gist of the method:
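In this multiplexed test, fetal hNPC spheres migrate radially on poly-D-lysine/laminin in N2 medium (37C, 5% CO2, pH 7.2-7.6) under continuous compound exposure over five days. Migration is scored at 120 h from automated Hoechst nuclear imaging.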

Test [19] is described as follows: IUF_NPC2a_radial_glia_migration_72hr: Leibniz Research Institute for Environmental Medicine (IUF) 72-hour Neural Progenitor Cell Migration Assay for Radial Glia Migration (NPC2a) (AID 2284299; active means hit-call score of the fitted dose curve at least 0.9, where 1 is the maximum; inactive means score below 0.9). The gist of the method:
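Readout: mean of four manual brightfield measurements of radial glia migration distance (um) at 72 h. hNPC spheres (0.3 mm) exposed to 7 compound concentrations plus solvent control on PDL/laminin, 37C, 5% CO2; activity fitted relative to DMSO.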

The nature of test [20]: IUF_NPC2b_neuronal_migration_120hr: Leibniz Research Institute for Environmental Medicine (IUF) 120-hour Neural Progenitor Cell Migration Assay for Neuron Migration (NPC2b) (AID 2284300; active means hit-call score of the fitted dose curve at least 0.9, where 1 is the maximum; inactive means score below 0.9). Put shortly:
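Neurons identified by TUBB3 immunostaining and Hoechst nuclei; migration distance measured automatically on fixed wells at 120 h, normalized to glia migration. Exposure spanned five days of differentiation in N2 medium, seven test concentrations.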

Test [21] can be described thus: IUF_NPC3_neuronal_differentiation_120hr: Leibniz Research Institute for Environmental Medicine (IUF) 120-hour Neuronal Differentiation Assay (NPC3) (AID 2284301; active means hit-call score of the fitted dose curve at least 0.9, where 1 is the maximum; inactive means score below 0.9). The gist of the method: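 hNPC spheres, PDL/laminin, DMEM/F12 3:1 + 1% N2, 37C, 5% CO2; 7 concentrations + solvent control, 5 d exposure, half-change day 3. Fix 120 h; TUBB3/Hoechst ICC, CNN neuron calling; % neurons vs nuclei, DMSO-normalized.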

Test [22] can be described thus: IUF_NPC4_neurite_length_120hr: Leibniz Research Institute for Environmental Medicine (IUF) 120-hour Neuronal Morphology Assay for Neurite Length (NPC4) (AID 2284302; active means hit-call score of the fitted dose curve at least 0.9, where 1 is the maximum; inactive means score below 0.9). The gist of the method:
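hNPC spheres (0.3 mm, fetal brain GW 16-19) on PDL/laminin, DMEM:F12 3:1 + 1% N2, 37C 5% CO2; 7 concs + solvent control, day 0-5, half medium change d3; fix 120 h, TUBB3 ICC, mean neurite length um vs DMSO.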

Test [23] can be described thus: IUF_NPC4_neurite_area_120hr: Leibniz Research Institute for Environmental Medicine (IUF) 120-hour Neuronal Morphology Assay for Neurite Area (NPC4) (AID 2284305). Put shortly: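 hNPC spheres on PDL/laminin, N2 medium, 37C/5% CO2; dosed day 0, half-medium refresh day 3; fixed 120 h; TUBB3/Hoechst ICC, high-content imaging; neurite area = mean pixels per neuron (nuclei excluded); DMSO baseline, max 0.1%.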

A short description of test [24]: IUF_NPC2-5_cytotoxicity_72hr: Cytotoxicity Assessment at 72 hours in the Leibniz Research Institute for Environmental Medicine (IUF) Neural Progenitor Cell Migration and Differentiation Assay for Cytotoxicity (NPC2-5) (AID 2284306).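 Further: LDH release into supernatant measured by resorufin fluorescence marking membrane damage.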 Put shortly: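 hNPC spheres (0.3 mm), PDL/laminin, DMEM/F12 3:1 + 1% N2; cpd from d0, 7 concs + SC, DMSO max 0.1%; half-medium refresh d3. Readout: supernatant LDH via resorufin fluorescence (RFU), 72 h; gain-of-signal fit.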

A short description of test [25]: IUF_NPC2-5_cell_number_120hr: Cell Number Assessment at 120 hours in the Leibniz Research Institute for Environmental Medicine (IUF) Neural Progenitor Cell Migration and Differentiation Assay (NPC2-5) (AID 2284308; active means hit-call score of the fitted dose curve at least 0.9, where 1 is the maximum; inactive means score below 0.9;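 further: count of Hoechst-stained nuclei in migration zone around plated human neural progenitor spheres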). Put shortly:
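Cell number is taken as all Hoechst-positive nuclei detected in the area into which cells migrate out of the sphere, scored at 120 h and referenced to DMSO solvent control, which was kept at no more than 0.1%.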

Test [26] is described as follows: IUF_NPC2-5_viability_120hr: Viability Assessment at 120 hours in the Leibniz Research Institute for Environmental Medicine (IUF) Neural Progenitor Cell Migration and Differentiation Assay (NPC2-5) (AID 2284312; active means hit-call score of the fitted dose curve at least 0.9, where 1 is the maximum; inactive means score below 0.9). The gist of the method:
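Human fetal neural progenitor spheres (0.3 mm) plated on poly-D-lysine/laminin in N2 differentiation medium, exposed 120 h with half-medium refresh at day 3. Viability by alamar blue resazurin fluorescence; 7 concentrations, DMSO max 0.1%.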

Test [27] in a line: IUF_NPC1_cytotoxicity_72hr: Cytotoxicity Assessment at 72 hours in the Leibniz Research Institute for Environmental Medicine (IUF) Neural Progenitor Cell Proliferation Assay (NPC1) (AID 2284332).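 Further: rising LDH signal means more cytotoxicity.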 The gist of the method: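 LDH in supernatant, resazurin→resorufin fluorescence (RFU), 72 h exposure, no re-dosing. Cells: primary hNPC spheres, one per well, EGF+FGF medium, 37C/5% CO2, pH 7.2-7.6. Fit: positive direction vs baseline and dynamic range.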

Chain of Cellular tumor antigen p53 (Homo sapiens) (P04637 whole entry, looked up): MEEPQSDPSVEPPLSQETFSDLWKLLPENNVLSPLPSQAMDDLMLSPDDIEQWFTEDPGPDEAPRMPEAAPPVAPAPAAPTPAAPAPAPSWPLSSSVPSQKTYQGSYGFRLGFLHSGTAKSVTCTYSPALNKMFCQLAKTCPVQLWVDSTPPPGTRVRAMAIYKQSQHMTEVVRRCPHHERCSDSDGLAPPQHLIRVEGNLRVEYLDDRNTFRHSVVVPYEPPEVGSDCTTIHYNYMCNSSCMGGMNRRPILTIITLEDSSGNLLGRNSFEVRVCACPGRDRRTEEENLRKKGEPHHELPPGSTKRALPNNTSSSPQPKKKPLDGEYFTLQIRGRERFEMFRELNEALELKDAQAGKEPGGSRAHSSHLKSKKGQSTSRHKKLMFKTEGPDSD

As for `CNC1(c2ccccc2Cl)CCCCC1=O` (stereo not given), the result in test [1], in test [2], in test [3], in test [4], in test [5] and in [6] was inactive. The outcome in [7], in test [8], in test [9], in test [10], in [12] and in [13] was inactive. Further, the compound was classed as inactive in [14], in test [15], in test [16], in test [17], in [18] and in [19]. Also, the call in [20], in test [22], in [23], in [24], in test [25] and in test [26] was inactive. Further, the call in test [27] was inactive. In addition, the values for the AC50 in test [11] and in test [21] were 34.1 µM (active) and 74.2 µM (active), respectively.

`C[C@]12N[C@H](Cc3ccccc31)c1ccccc12`: the result in test [1], in test [2], in test [3], in test [4], in test [6] and in test [7] was inactive.

Consider `O=C(O)CC(Cl)C(=O)O` (stereo not given), for which the result in test [1], in [3], in [4], in [5], in test [6] and in [7] was inactive. In addition, the half-maximal activity concentration (AC50) (in general, the concentration at which the activity in the assay is half-maximal) in test [2] is 57.3 µM (active).

On to `CNC(C)[C@@H]1CC[C@@H](N)[C@@H](O[C@H]2[C@H](O)[C@@H](O[C@H]3OC[C@](C)(O)[C@H](NC)[C@H]3O)[C@H](N)C[C@@H]2N)O1` (stereo not given in full) (tested in a mixture with another compound), for which the outcome in [1], in test [2], in test [3], in test [4] and in test [6] was inactive.
